FXIIa mix inh: blocks human factor XIIa in pooled compound mixtures. P00748. purified FXIIa, fluorogenic substrate. inhibition, % at 5 µM. hit rate 0.2% among 62,000;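 further: 0% = enzyme without compound and 100% = no enzyme blank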
Ec RNAP inh: inhibitors of Escherichia coli RNA polymerase; P0A8V2; E. coli RNA polymerase, fluorescence transcription assay; inhibition, %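 (tested at 10 µM)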; hit rate 0.2% among 62,000; in the data active means inhibition above about 20%;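 further: 0% = enzyme without compound and 100% = no enzyme blank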
C1s inh: blocks human complement C1s protease activity. P09871. purified C1s, fluorogenic AMC substrate, pooled mixtures. mean inhibition % of two 10-compound mixtures (hits give high values), % at 5 µM (by protocol). hit rate 0.16% among 62,000;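 active means inhibition above 20% in each of the two 10-compound mixture wells holding the compound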;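 further: 0% = enzyme wells lacking compound mixture and 100% = no-enzyme blank wells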
FXIa mix inh: factor XIa (human) inhibition, mixture screen; AID 680; inhibition, % at 5 µM; purified FXIa, fluorogenic substrate, pooled mixtures; hit rate 0.19% among 62,000;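 further: each value is inhibition by a whole ten-compound pool holding the compound; 0% = enzyme with no mixture and 100% = wells lacking enzyme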
CatG inh: inhibitors of human cathepsin G | purified enzyme, AMC-tetrapeptide fluorescence, pooled mixtures | hit rate 0.2% among 62,000 | inhibition, % at 5 µM (by protocol) | AID 581 | P08311;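 active means inhibition above 20% in each of the two mixture wells holding the compound; inactive means inhibition of 20% or less in either well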;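 further: 0% = enzyme control without mixture and 100% = blank lacking enzyme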
Target sequence (P08311 21-244 limits assumed): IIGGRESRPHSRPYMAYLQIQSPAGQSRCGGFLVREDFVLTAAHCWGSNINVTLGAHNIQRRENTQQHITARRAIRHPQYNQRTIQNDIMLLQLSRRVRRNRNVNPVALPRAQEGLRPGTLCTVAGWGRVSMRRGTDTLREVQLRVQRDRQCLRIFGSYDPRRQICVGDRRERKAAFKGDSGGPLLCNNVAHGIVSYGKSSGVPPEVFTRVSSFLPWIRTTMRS
The depositor's hits bear a star; . = no result given. Rows were chosen to be rich in hits. Some 0.65% of all compounds tested hit in one or more screens of this group. Unless noted, no stated cut-off is given here; in the data, active means inhibition above about 20% (passing the limit was not always enough); inactive means the rest.

SMILES	FXIIa mix inh	Ec RNAP inh	C1s inh	FXIa mix inh	CatG inh
COc1ccc(C2C=C(c3ccccc3)Nc3nc(CCCO)nn32)cc1 (stereo not drawn)	9	-7	-26	41*	10
O=C(CCCCCN1C(=O)CCC1=O)Nc1ccc2c(c1)OCO2	23*	0	21	5	8
COc1ccc(N2CCN(c3nc4c(c(=O)[nH]c(=O)n4C)n3CCCc3ccccc3)CC2)cc1	8	17	3	4	7
CC(C)CN(CC(C)C)S(=O)(=O)N1CCC(C(=O)NCc2ccc(F)cc2)CC1	9	7	24*	8	16
O=C(Nc1ccc2c(c1)OCO2)c1ccc(S(=O)(=O)NCC2CCCO2)cc1 (stereo not drawn)	2	7	0	-5	10
CCCN1C(=O)C(O)(C/C(C)=N/O)c2ccccc21 (stereo not drawn)	10	8	9	1	10
CCCCOC(=O)c1ccc(NC(=O)C(CCS(C)(=O)=O)NC(C)=O)cc1 (stereo not drawn)	3	9	13	10	8
COCCNC(=O)CN1CCC(NC(=O)Nc2ccc(C(F)(F)F)cc2)CC1	-6	3	-2	-3	8
O=C1N[C@@H](Cc2cnc[nH]2)C(=O)N2CCC[C@@H]12	1	9	2	-2	11
COc1ccc(-c2nnc(SCC#CCO)o2)cc1OC	1	4	13	7	9
CCCN1C(=O)C(O)(C2CC(=O)CC(C)(C)O2)c2ccccc21 (stereo not drawn)	22*	1	1	1	8
CCOn1c(=O)c(-c2cc3ccccc3o2)[n+]([O-])c2ccccc21	-13	2	3	24*	6
CC(C)COP(=O)(c1ccc(N(C)C)cc1)C(O)c1ccccn1 (stereo not drawn)	48*	11	12	7	9
Cc1ccc(SCc2[nH]nc3c2C(c2ccc(C)o2)C(C#N)=C(N)O3)cc1 (stereo not drawn)	6	6	-17	86*	48
Cc1csc(NC(=O)c2ccco2)n1	-20	9	22*	9	13
COc1ccc(NC(=O)N[C@@H](CCSC)C(=O)O)cc1Cl	5	-4	-13	3	-29
O=C(CSc1nc(N2CCCCC2)nc(N2CCCCC2)n1)NC1CCCCC1	-15	4	-30	3	-2
CCNC(=O)CN(CCc1ccccc1)S(C)(=O)=O	7	0	-17	5	8
OCC#CCSc1nnc(-c2ccc(Br)cc2)o1	2	40*	-4	0	0
c1coc(-c2nc(-c3ccco3)c(-c3ccco3)nc2-c2ccco2)c1	-15	23*	9	2	10
COc1ccc(CCNC(=O)CSc2nncn2N)cc1OC	2	3	16	8	10
CCOc1ccc(C2CC(c3ccc(F)cc3)n3ncnc3N2)cc1 (stereo not drawn)	2	-2	1	12	-1
COC(=O)C(NC(=O)c1ccco1)(Nc1nc(C)cs1)C(F)(F)F (stereo not drawn)	.	7	.	.	.
CCOc1cc2[nH]c(=S)n(CC3CCCO3)c(=O)c2cc1OCC (stereo not drawn)	20	5	22*	8	14
CCS(=O)(=O)N1CCC(C(=O)NCc2ccc(F)cc2)CC1	-2	8	11	1	3
SMILES	FXIIa mix inh	Ec RNAP inh	C1s inh	FXIa mix inh	CatG inh
CC1(C)Oc2ccc3ccc(=O)oc3c2C(N2CCCCC2)C1O (stereo not drawn)	20*	3	11	4	12
CC(Cc1ccc(O)c(O)c1)C(C)Cc1ccc(O)c(O)c1 (stereo not drawn)	1	51*	-24	0	-3
CCOc1ccc(S(=O)(=O)N(CC(=O)O)c2ccc(C)cc2)cc1	48*	6	3	-1	3
O=C(NCc1nc2ccccc2[nH]1)c1ccco1	4	25*	-7	-36	-14
CC(C)NC(=O)CN(CCc1ccccc1)S(C)(=O)=O	22*	9	8	10	14
Cn1ncc2c(Nc3ccc4ccccc4c3)ncnc21	8	21*	13	6	13
CCOC(=O)C1CCN(C(=O)CSc2ccccc2)CC1	6	4	65*	6	13
Cc1cc(Nc2ccc(F)cc2)n2nc(C)nc2n1	0	22*	0	12	2
COc1ccc(S(=O)(=O)n2nc(OC(=O)c3ccccc3)cc2N)cc1	12	4	23	28*	35*
Cn1ncc2c(NCc3ccccc3)ncnc21	-3	2	-14	0	3
CCOc1ccccc1N(CC(=O)O)S(=O)(=O)c1ccc(C)cc1	6	3	0	15	8
CC1=C(C(=O)NCc2ccccn2)C2(CCC(C)CC2)OC1=O (stereo not drawn)	-17	9	10	0	8
CCOc1ccc(OCC)c(NC(=O)C2CCCN(c3nc(C)cc(C)n3)C2)c1 (stereo not drawn)	6	8	16	8	10
CCOC(=O)N1CCC(NC(=O)C2CCCN(Cc3nc(-c4cccc(Cl)c4)oc3C)C2)CC1 (stereo not drawn)	1	8	-10	21*	4
COc1ccc(Cl)cc1NC(=O)CCN1CCN(c2ccccc2C)CC1	-13	13	67*	5	11
COc1ccc(CNC(=O)C(C)NC(=O)c2cc3ccccc3o2)cc1 (stereo not drawn)	-16	39*	-8	0	8
COc1cc2[nH]c(=S)n(CC3CCCO3)c(=O)c2cc1OC (stereo not drawn)	4	3	-2	5	-5
COc1ccc(S(=O)(=O)n2nc(OC(=O)c3cccs3)cc2N)cc1	2	0	-16	21	38*
CCOC(=O)C1CCN(C(=O)CC(C)c2ccccc2)CC1 (stereo not drawn)	3	9	1	5	1
CCN1CCN(CCNC(=O)C2CCCN(Cc3nc(-c4cccc(Cl)c4)oc3C)C2)CC1 (stereo not drawn)	9	4	-4	10	-1
CC(=O)Nc1ccc(C(=O)OCCC(C)C)cc1	10	68*	-8	6	-1
FC(F)C(F)(F)C(F)(F)C(F)(F)c1cc(-c2ccccc2)n[nH]1	5	.	8	8	11
CC(C)Cc1ccc(C(C)C(=O)O)cc1 (stereo not drawn)	5	9	-4	4	-8
O=C(NCc1nc2ccccc2[nH]1)c1cccs1	9	-2	2	4	-1
CCOC(=O)N1CC=C2C(C#N)=C(N)C(C#N)(C#N)[C@H](c3ccccc3OCC)[C@H]2C1	4	14	64*	6	10
C=CCNC(=O)c1ccc(Cl)cc1Cl	-21	11	14	25*	14
Cc1ccc(NC(=O)c2ccc(S(=O)(=O)NCC3CCCO3)cc2)cc1 (stereo not drawn)	22*	6	-26	-1	-8
Cc1ccc(S(=O)(=O)n2nc(OC(=O)c3c(-c4ccccc4Cl)noc3C)cc2N)cc1	-5	3	10	5	10

Bioassay records: PubChem, PCMD
